Hits are enriched below; roughly 2.8% of the tested compounds scored in any of these assays.
DRD3 agonist: agonists of human D3 dopamine receptor | P35462 | D3R DiscoveRx beta-arrestin cells, luminescence, 90 min | max activation, % | actives 0.58% (n = 410,000) | AID 652048; in the data active = max activation above about 30%; note: 0% is about no effect
Target sequence (P35462 whole entry, looked up): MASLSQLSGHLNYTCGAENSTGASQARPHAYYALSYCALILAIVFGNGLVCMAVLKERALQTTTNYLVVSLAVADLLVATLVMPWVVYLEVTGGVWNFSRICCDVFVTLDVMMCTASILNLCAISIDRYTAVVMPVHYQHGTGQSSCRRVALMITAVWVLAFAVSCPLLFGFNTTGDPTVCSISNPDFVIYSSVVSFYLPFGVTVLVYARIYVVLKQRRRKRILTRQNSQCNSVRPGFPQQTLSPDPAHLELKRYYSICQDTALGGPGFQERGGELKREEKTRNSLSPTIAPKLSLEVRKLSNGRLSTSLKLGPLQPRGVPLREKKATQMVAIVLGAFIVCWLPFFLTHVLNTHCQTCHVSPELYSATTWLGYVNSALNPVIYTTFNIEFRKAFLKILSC
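Agonist mode: compounds and dopamine controls were applied to plated cells for 90 min at 37 degrees C after an overnight attachment at 1500 cells/well. Luminescent read-out followed 30 - 60 minutes at room temperature with DiscoveRx detection reagent.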
LDHA block: LDHA (human) enzyme inhibition | P00338 | purified LDHA, NADH/diaphorase-resazurin fluorescence; hits give low values | activity change, % (values are at about 110 or 230 µM) | actives 0.15% (n = 480,000) | AID 1347041; in the data active = activity change below about -30%;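 note: plate controls were DMSO wells for no effect and wells without enzyme for full effect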
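Human LDH5 (2 nM) was incubated with 0.06 mM NADH and 0.2 mM pyruvate for 5 min at room temperature in Tris pH 7.4. Remaining NADH was coupled through diaphorase/resazurin, and resorufin fluorescence was read at 0 and 20 min.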
D3 antag: D3 dopamine receptor (human) antagonism | D3R cells, DiscoveRx beta-arrestin luminescence, antagonist mode; hits give low values | actives 2.5% (n = 360,000) | max response, negative = inhibition, % | AID 652054; in the data active = max response below about -50%; note: % is set by controls: 0 for no effect and ±100 for the full control effect
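Cells expressing the human receptor were seeded at 1500 cells/well, incubated overnight at 37 degrees C in 5% CO2, then exposed to library compounds with dopamine controls for 90 minutes at 37 degrees C before luminescent detection.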
Akt phos inh: blocks phosphorylation of Akt; Neuro2A IGF-stimulated pAkt S473 HTRF, 20 min; hits give low values; activity change, % for hits at 50 µM; actives 0.32% (n = 360,000); AID 651550; in the data active = activity change below about -80%; note: % is set by controls: 0 for no effect and ±100 for the full control effect
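Neuro2A cells in DMEM with 0.5% FBS, overnight at 37 deg C, given compound at single 50 µM final, then IGF (6 nM final) for 20 min at 37 deg C. Lysed; phospho-Akt Ser473 by HTRF after 24 h, 665/615 ratio.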
PI4K2A block: blocks human PI4K2A kinase activity. Q9BTU6. purified PI4K2A, ADP-Glo luminescence, 1 h; hits give low values. activity change, negative = inhibition, % at 76.9 µM. actives 0.13% (n = 420,000); in the data active = activity change below about -50%;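 note: -100% = wells without enzyme as full effect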
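ADP-Glo luminescence measured ADP generated by PI4K2A enzyme (4 ug/mL before mixing) with 1.2 mM PI substrate (pre-mix) and 300 microM ATP (pre-mix). Tris pH7.5 buffer with MgCl2, Triton X-100; 1 h reaction at ambient temperature.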
RGS4 inh: blocks human RGS4-accelerated GTP hydrolysis; actives 0.039% (n = 390,000); AID 504845; Potency, µM (series often up to 114 µM), inactives show top-dose activity change, negative = inhibition, hits mostly inhibitors; Transcreener GDP fluorescence polarization, RGS4-accelerated GTP hydrolysis; P49798; active = well fitted inhibition curve with a large enough effect; note: potency is the fitted concentration of half-maximal effect; % is set by controls: 0 for no effect and ±100 for the full control effect; nearly all actives have a fitted effect of over 75% in size
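MLSMR compounds (23 nl, pin-transferred) preincubated 10 min at room temperature with a 500nM (2x) first reagent, then RGS4 at 900nM (2x) plus Transcreener GDP mix added; fluorescence polarization (620/688 nm) read before and after 90 min at 30 °C.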
An asterisk follows results filed as active; i = inactive; ? = inconclusive; . = not tested or not shown; [ ] = another dose, or the depositor's remark.

SMILES	DRD3 agonist	LDHA block	D3 antag	Akt phos inh	PI4K2A block	RGS4 inh
COc1ccc(Cc2nc3c4c(C)c(C)n(CCO)c4ncn3n2)cc1OC	.	1	.	.	.	.
COc1cc(/C=N/NC(=O)CSc2ccccn2)ccc1O	-11	-1	8	i	4	2%
CCC(=O)c1cc(Br)c(OC)cc1OC	.	14	.	.	.	.
CCN(C(=O)COC(=O)c1cc2ccccc2[nH]1)C1CCCCC1	.	-4	.	.	.	.
COC(=O)c1ccccc1NC(=O)NC1CCN(Cc2ccccc2)CC1	-33	-11	-93*	i	-1	12%
CC(=O)Nc1ccc(NC(=O)c2nc3ccccc3nc2N2CCCCC2)cc1	.	11	.	.	.	.
NNc1nc(-c2ccccc2Cl)nc2ccccc12	-10	2	-92*	i	8	-23%
COc1ccc(-c2coc3cc4oc(=O)c(CC(=O)O)c(C)c4cc23)cc1	1	-4	13	i	-5	1%
Cc1ccc(OCCCN2CCCC2)c(C)c1	-10	-17	-52*	i	15	-45%
COC(=O)c1ccc(-c2ccc(CNCc3ccco3)o2)cc1	.	1	.	.	.	.
C=C(C)Cn1c(-n2nc(C)c(C)c2C)nc2c1c(=O)n(C)c(=O)n2C	.	-8	.	.	.	.
CCCCCCn1nc(C(=O)OCC(=O)N(C)c2ccccc2)c2ccccc2c1=O	.	-15	.	.	.	.
CC(=O)Nc1sc2c(c1C(c1cccs1)N1CCOCC1)CCCC2 (configuration not stated)	-2	-4	0	-110%*	-5	-26%
CCOc1cccc(OCCCCN2CCCCC2)c1	-13	?	-66*	i	8	-4%
O=S(=O)(CCNCc1cccc(Cl)c1)Cc1ccccc1	.	-4	.	.	.	.
Cc1ccc(OCCN2C(=O)c3ccccc3C2=O)c([N+](=O)[O-])c1	-17	-6	-69*	i	0	-16%
O=C(c1ccccc1)N1CCN(C(=O)N2CCOCC2)CC1	0	-1	15	i	-2	-3%
CCOc1ccc(N=C2NC(=O)S/C2=C\c2ccc(Cl)cc2)cc1	-1	-9	-2	i	-3	-9%
Cc1ccc(CN2CCN(C/C(Cl)=C/c3ccccc3)CC2CCO)o1 (configuration not stated)	-5	0	-21	i	0	-23%
O=C(O)c1ccc(S(=O)(=O)/N=C2\C=C(Nc3ccccc3F)C(=O)c3ccccc32)cc1	-28	50	-107*	i	?	-33%
CC(=O)Nc1ccc2c(c1)Cc1cc(N3C(=O)C=CC3=O)ccc1-2	-7	-9	-64*	i	3	?
COc1cc(NS(=O)(=O)c2ccc(NC(=S)NC(=O)CC(C)C)cc2)nc(OC)n1	-8	3	-85*	i	-2	-32%
COc1cccc(OC)c1OCCCN1CCC(Cc2ccccc2)CC1	-20	-23	-95*	i	-2	-3%
COc1ccc(C(=O)[C@H]2[C@H]3C(=O)N(c4ccccc4)C(=O)[C@H]3C3C=CC=NN32)cc1 (some centres not stated)	68*	4	-11	i	-17	-17%
COC(=O)c1n[nH]c([Si](C)(C)C)c1[Si](C)(C)C	.	7	.	.	.	.
SMILES	DRD3 agonist	LDHA block	D3 antag	Akt phos inh	PI4K2A block	RGS4 inh
Cc1cc(C)cc(OCC(O)CN2CCC(CN3C(=O)c4cccc5cccc(c45)C3=O)CC2)c1 (configuration not stated)	-15	-3	-68*	i	-2	-18%[11.4 µM]
N#C/C(=C\C=C\c1ccco1)C(=O)NC1CCCCC1	.	56	.	.	.	.
Cc1cccc(C(=O)O/N=C(\N)c2ccccn2)c1	0	-5	-7	i	?	-4%
CNC(=O)NC(=O)CSc1ccc2ccccc2n1	.	-2	.	.	.	.
CC(C)c1cccc(OCCN2CCCC2)c1	-19	-15	-100*	i	-13	-6%
COc1ccccc1Nc1nc(N)nc(CN2CCC(Cc3ccccc3)CC2)n1	-4	-10	-59*	i	3	42%
